Measured values taken from PubChem BioAssay (NCI).
This is part of a sample that, as a whole, favours compounds with a hit. Of some 83,000 tested, about 20% had one in any assay.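 Method: cells in 96-well plates; compound added at one concentration; 48 h incubation; percent growth measured; values under 10 scored active.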 Unmarked numbers belong to inactive results. The source made the active and inactive calls.

How the values were obtained:
Experiment in all cases: NCI-60 one-dose screen, 48 h (100 = growth as untreated, 0 = no growth, -100 = all killed)
Conditions in all cases: 10 µM unless noted
NCI-H23 lung = system: NCI-H23 lung
NCI-H226 lung = system: NCI-H226 lung
NCI-H322M lung = system: NCI-H322M lung
HOP-62 NSCLC = system: HOP-62 NSCLC
NCI-H460 lung = system: NCI-H460 lung
HOP-92 NSCLC = system: HOP-92 NSCLC
NCI-H522 lung = system: NCI-H522 lung
A549/ATCC NSCLC = system: A549/ATCC NSCLC
786-0 renal = system: 786-0 renal
COLO 205 colon = system: COLO 205 colon

Row | Compound | growth (NCI-H23 lung) | growth (NCI-H226 lung) | growth (NCI-H322M lung) | growth (HOP-62 NSCLC) | growth (NCI-H460 lung) | growth (HOP-92 NSCLC) | growth (NCI-H522 lung) | growth (A549/ATCC NSCLC) | growth (786-0 renal) | growth (COLO 205 colon)
1 | CC(=O)Nc1ccc(Cl)cc1Cl | 111% | 95.5% | 114% | 110% | 114% | 107% | 89.4% | 95.3% | 106% | 130%
2 | Cc1cc(Cl)c2ccc(N(C)C)cc2n1 | 100% | 97.6% | 110% | 95.5% | 106% | 102% | -10.1% (active) | 94.9% | 99% | 102%
3 | CCCCNCC(O)c1cc(-c2ccc(C(F)(F)F)cc2)nc(-c2ccc(C(F)(F)F)cc2)c1 (stereo not given) | -63.9% (active) | -76.2% (active) | -74.3% (active) | -90.5% (active) | -76.7% (active) | -86% (active) | -79% (active) | -83.5% (active) | -78.7% (active) | -87.2% (active)
4 | COC(=O)/C=C/c1cc(OC(C)=O)c2c(c1)[C@@H](C(=O)OC)[C@H](c1ccc(OC(C)=O)c(OC(C)=O)c1)O2 | 20.7% | -7.97% (active) | 60% | 24% | 11.4% | 12.9% | -25.3% (active) | 20.6% | 21.5% | 47.1%
5 | CC(C)NCCCCCNc1cc(O)cc2cccnc12 | 45.7% | 92.1% | 56.9% | 71.5% | 105% | -8.76% (active) | 86.5% | 123% | 70.1% | -36.3% (active)
6 | CCCc1n(Cc2ccc3ccccc3n2)cc[n+]1Cc1ccc2ccccc2n1 | 13% | 38% | 72.1% | 51.7% | 34.2% | 16% | 22.8% | 62.8% | 85.3% | -43% (active)
7 | COC(=O)CNS(=O)(=O)c1ccc2c(c1)Cc1cc(S(=O)(=O)NCC(=O)OC)ccc1-2 | 107% | 89.9% | 106% | 97.8% | 105% | 99.6% | 95.7% | 99.7% | 105% | 107%
8 | CN1CCN(Cc2ccc(NC(=O)c3cncc(C#Cc4ncc5cnccn45)c3)cc2C(F)(F)F)CC1 | 34.3% | -7.4% (active) | 60.4% | 33.7% | 52.6% | 11.2% | 58.3% | 74.2% | 71.5% | 17%
9 | COC(=O)C1(C)COP(=O)(NC23CC4CC(CC(C4)C2)C3)OC1 (stereo not given) | 106% | 108% | 99% | 99% | 103% | 83.6% | 89.5% | 99.7% | 102% | 103%
10 | ClCc1cccc(CSc2ncnc3c2ncn3Cc2cccc(CCl)c2)c1 | 33.9% | -54.8% (active) | 101% | -38.8% (active) | 36.7% | 99.3% | -69.8% (active) | 88.7% | 13% | 26.3%
11 | O=C(/C=C/c1cccc([N+](=O)[O-])c1)c1ccc(Nc2nc(N3CCCCC3)nc(N3CCCCC3)n2)cc1 | 98.7% | 74.2% | 103% | 105% | 96% | 102% | 87.2% | 85.7% | 93.9% | 108%
12 | NS(=O)(=O)c1ccc(N2N=C(c3ccc(Br)cc3)CC2c2cn(-c3ccccc3)nc2-c2ccc(Cl)cc2)cc1 (stereo not given) | 88.3% | 103% | 92.5% | 98.2% | 81.6% | 157% | 89.9% | 76.8% | 97.9% | 86.3%
